Shown are actives, neighbours in structure and some others; about 21% of the full set was active somewhere.
DT40 TDP1 no CPT: qHTS for Inhibitors of human tyrosyl-DNA phosphodiesterase 1 (TDP1): qHTS in cells in absence of CPT | Potency, µM (highest dose often 46.2 µM), without a hit: at the highest dose activity change, negative = growth inhibition, actives largely listed as inhibitors | 15% of 420,000 active | DT40 Tdp1-/- hTDP1 cells, no CPT, ATP luminescence, 48 h | AID 686978, 2013; note: potency is the fitted concentration of half-maximal effect; nearly all actives have a fitted effect of over 55% in size
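Luminescent ATP content (CellTiter-Glo) served as the growth readout. Knockout chicken DT40 cells expressing human TDP1 were exposed to compounds without camptothecin for a minimum 48 hr at 37 °C.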
IL-1B inflam inh: qHTS for Inhibitors of Inflammasome Signaling: IL-1-beta AlphaLISA Primary Screen. THP-1 LPS/ATP IL-1B secretion, AlphaLISA, 16 h; stronger effect = lower value. AID 743279, 2014. activity change, % at 57.5 µM. 4.7% of 360,000 active; in the data active = activity change below about -50%; inconclusive = mostly about -30% to -49%
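THP-1 cells pretreated 1 hr with compounds (up to 57.5 uM final), then stimulated with LPS (250 ng/mL final) plus ATP (1.25 mM final); secreted IL-1B measured by AlphaLISA after 16 hr, decreased signal indicating inhibition.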
Gal4-VP16 FLuc: VP16 counterscreen qHTS for inhibitors of ROR gamma transcriptional activity; Drosophila S2 Gal4-VP16 UAS-luciferase, luminescence, 20 h; Potency, µM (series often up to 53.6 µM), for the others: top-dose activity, negative = inhibition, actives largely listed as inhibitors; 3.5% of 310,000 active;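 note: Gal4-VP16 expression switched on by copper sulfate through the metallothionein promoter; potency is the fitted concentration of half-maximal effect; nearly all actives have a fitted effect of over 50% in size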
ELG1 DNA repair: qHTS screen for small molecules that inhibit ELG1-dependent DNA repair in human embryonic kidney (HEK293T) cells expressing luciferase-tagged ELG1; HEK293T ELG1-luciferase reporter, luminescence, 16 h; DNA damage induced by 5-fluorouridine; Potency, µM (top dose mostly 46.1 µM), inactives show at the highest dose activity change, negative = inhibition, actives largely listed as inhibitors; 2.3% of 330,000 active; note: potency is the fitted concentration of half-maximal effect; nearly all actives have a fitted effect of over 55% in size
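In this reporter screen, reduction of luminescence relative to DMSO vehicle indicated activity. Compounds and 5-fluorouridine were added together to 2,000 cells per well, incubated for 16 hr at 37 °C, then developed with ONE-Glo.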
RORgamma inh: qHTS for inhibitors of ROR gamma transcriptional activity. Nuclear receptor ROR-gamma (Mus musculus), P51450. Drosophila S2 Gal4-RORgamma UAS-luciferase reporter, 20 h. Potency, µM (doses to about 53.6 µM), inactives show at the highest dose activity change, negative = inhibition, most hits filed as inhibitors. 5.4% of 310,000 active. AID 2551, 2010; note: potency is the fitted concentration of half-maximal effect; nearly all actives have a fitted effect of over 60% in size
Target sequence (P51450 whole entry, looked up, the tested form may be a part): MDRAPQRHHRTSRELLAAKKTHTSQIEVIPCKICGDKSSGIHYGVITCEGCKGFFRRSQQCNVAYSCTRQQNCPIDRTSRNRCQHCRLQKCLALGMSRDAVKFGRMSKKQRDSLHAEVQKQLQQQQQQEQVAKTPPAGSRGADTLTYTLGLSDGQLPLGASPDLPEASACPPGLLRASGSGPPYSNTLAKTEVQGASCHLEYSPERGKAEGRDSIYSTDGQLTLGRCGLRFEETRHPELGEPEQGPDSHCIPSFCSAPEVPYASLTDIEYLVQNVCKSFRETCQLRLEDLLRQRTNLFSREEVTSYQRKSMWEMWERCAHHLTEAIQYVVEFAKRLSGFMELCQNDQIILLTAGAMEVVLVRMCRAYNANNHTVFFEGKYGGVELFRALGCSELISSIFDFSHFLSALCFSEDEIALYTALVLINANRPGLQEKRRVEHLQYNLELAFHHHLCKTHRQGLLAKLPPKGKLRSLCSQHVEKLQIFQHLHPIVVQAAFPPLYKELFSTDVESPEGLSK
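Schneider cells (Drosophila), stable Gal4 DBD–ROR gamma + UAS-luc; 1 hr cmpd preincubation; Cu2+ induction 700 uM final; 20 hr ambient; luminescence.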
TDP1 cell CPT: qHTS for Inhibitors of human tyrosyl-DNA phosphodiesterase 1 (TDP1): qHTS in cells in presence of CPT; AID 686979, 2013; Potency, µM (series often up to 46.2 µM), for inactives: at the top dose activity change, negative = growth inhibition, hits mostly inhibitors; 12% of 420,000 active; chicken DT40 Tdp1-/-;hTDP1 cells + 20 nM CPT, ATP luminescence, 48 h; note: potency is the fitted concentration of half-maximal effect; nearly all actives have a fitted effect of over 55% in size
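Chicken DT40 Tdp1-/- cells complemented with human TDP1, 400 cells/well, exposed to compounds plus 20 nM camptothecin for at least 48 h at 37 C; viability read as ATP content by CellTiter-Glo luminescence.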
An asterisk follows results filed as active; ! = a repeat was not active; [ ] = dose if it differs, or a comment. Unless noted, calls come from the whole dose curve; as a rule, active = well fitted curve in the direction sought with a large enough effect; inconclusive = small, poorly fitted or top-dose-only effect, or another doubt; inactive = no such curve, though single readings can be large; an effect the other way counts as inactive or inconclusive. % is set by controls: 0 for no effect and ±100 for the full control effect.

For COc1cc(/C=C2\C(=N)N3N=C(S(C)(=O)=O)SC3=NC2=O)ccc1OS(=O)(=O)c1ccc(C)cc1 the results were DT40 TDP1 no CPT inconclusive, IL-1B inflam inh -4.2, Gal4-VP16 FLuc -15.5%, ELG1 DNA repair inconclusive, RORgamma inh -20.1% and TDP1 cell CPT inconclusive.
Screening Cc1ccc(NC(=S)NCc2ccc(Cl)cc2)c(OC(F)F)c1 returned DT40 TDP1 no CPT inconclusive, IL-1B inflam inh inactive, Gal4-VP16 FLuc 5.01µM*, ELG1 DNA repair -2.4%, RORgamma inh 6.31µM* and TDP1 cell CPT inconclusive.
Cc1ccc(S(=O)(=O)NN2C(=O)c3ccccc3NC2c2ccccn2)cc1 (stereo unspecified) was read as DT40 TDP1 no CPT -11.5%, IL-1B inflam inh -111.5*, Gal4-VP16 FLuc 1.6%, ELG1 DNA repair 2.0%, RORgamma inh -11.6% and TDP1 cell CPT 3.0%.
Cc1ccc(/C=N/NC(=O)c2nnn(-c3nonc3N)c2C(C)C)o1 was read as DT40 TDP1 no CPT inconclusive, IL-1B inflam inh -6.4, Gal4-VP16 FLuc -28.8%, ELG1 DNA repair 6.1%, RORgamma inh inconclusive and TDP1 cell CPT -4.8%.
Screening NC(=S)N/N=C/c1ccc2ccccc2c1 returned DT40 TDP1 no CPT 23.1µM*, IL-1B inflam inh 7.3, Gal4-VP16 FLuc inconclusive, ELG1 DNA repair inconclusive, RORgamma inh inconclusive and TDP1 cell CPT 23.1µM*.
Screening O=C(NN=C1CCCCCCC1)c1ccccn1 returned DT40 TDP1 no CPT -11.1%, IL-1B inflam inh -6.2, Gal4-VP16 FLuc 4.2%, ELG1 DNA repair inconclusive, RORgamma inh -31.9% and TDP1 cell CPT 0.0%.
For C=C(NCc1ccccc1)c1ccccc1O the results were Gal4-VP16 FLuc 5.8% and RORgamma inh 2.3%.
CCN1C(=O)[C@H]2[C@H]3[C@H](O)[C@H](O)C/C(=N/O[C@@H](C)c4cn([C@H]5COC[C@H]5O)nn4)[C@@H]3CC[C@@H]2C1=O was read as Gal4-VP16 FLuc -10.5%[10 µM] and RORgamma inh -2.0%[10 µM].
Screening Cc1ccc(Nc2nc(N3CCOCC3)nc(N3CCOCC3)n2)cc1 returned DT40 TDP1 no CPT 18.4µM*, Gal4-VP16 FLuc -4.1%, ELG1 DNA repair inconclusive, RORgamma inh 44.8% and TDP1 cell CPT 18.4µM*.
Cc1ccc(C(CC(=O)Nc2cc(C)cc(C)c2)N2Cc3ccccc3C2=O)cc1 (stereo unspecified) was read as DT40 TDP1 no CPT 23.1µM* and TDP1 cell CPT 14.6µM*.
`Cc1ccccc1NC(=O)N1CCC(CN2CCCC2)CC1` gave DT40 TDP1 no CPT 1.4% and TDP1 cell CPT 10.3%.
COCCC1CCCCN1C(=O)c1cc(COc2cccc(C(C)=O)c2)on1 (stereo unspecified) was read as DT40 TDP1 no CPT 25.9µM*, IL-1B inflam inh -12.2, Gal4-VP16 FLuc inconclusive, ELG1 DNA repair inconclusive, RORgamma inh inconclusive and TDP1 cell CPT 23.1µM*.
`COc1cccc(CN(C)CC(=O)Nc2cc3oc4ccccc4c3cc2OC)c1` gave DT40 TDP1 no CPT 20.6µM*, IL-1B inflam inh 10.7, Gal4-VP16 FLuc -0.2%, ELG1 DNA repair inconclusive, RORgamma inh 6.4% and TDP1 cell CPT 23.1µM*.
COCCNC(=O)c1cccc2c1C(=O)c1ccc(N3CCOCC3)cc1S2(=O)=O was read as DT40 TDP1 no CPT -24.9%, IL-1B inflam inh 17.6, ELG1 DNA repair -15.6% and TDP1 cell CPT inconclusive.
O=C(CN1C(=O)CSc2ccccc21)N/N=C/c1ccco1 was read as DT40 TDP1 no CPT 16.7%, IL-1B inflam inh -3.4, Gal4-VP16 FLuc -7.5%, ELG1 DNA repair -10.7%, RORgamma inh -0.1% and TDP1 cell CPT 3.4%.
O=C(Cc1cccc(F)c1)NO was read as DT40 TDP1 no CPT -14.7% and TDP1 cell CPT -24.8%.
COc1ccc2c(c1)O/C(=C\c1ccccc1C)C2=O was read as DT40 TDP1 no CPT -19.0%, IL-1B inflam inh -4.3, Gal4-VP16 FLuc inconclusive, ELG1 DNA repair inconclusive, RORgamma inh inconclusive and TDP1 cell CPT inconclusive.
For CCc1cccc(C)c1NC(=O)CSc1nnc(C)o1 the results were DT40 TDP1 no CPT 0.0%, IL-1B inflam inh 21.3, Gal4-VP16 FLuc -9.4%, ELG1 DNA repair -4.3%, RORgamma inh -14.4% and TDP1 cell CPT -8.3%.
`Cc1cccc(C)c1NC(=O)C(c1ccccc1)N1CCN(c2ccc(F)cc2)CC1` (stereo unspecified) gave DT40 TDP1 no CPT -22.6%, IL-1B inflam inh 6.6 and TDP1 cell CPT inconclusive.
COC(=O)[C@@H](CC(C)C)N(Cc1ccccc1)S(=O)(=O)N(Cc1ccccc1)[C@@H](CC(C)C)C(=O)OC was read as DT40 TDP1 no CPT 11.2µM*!, IL-1B inflam inh 13.9, ELG1 DNA repair 6.9% and TDP1 cell CPT 20.6µM*.
Screening O=c1ccc(S(=O)(=O)N2CCCC2)cn1Cc1ccc(Cl)cc1Cl returned DT40 TDP1 no CPT 11.6µM*, IL-1B inflam inh -4.5, ELG1 DNA repair -18.4% and TDP1 cell CPT 20.6µM*.
Screening Cc1ccc(S(=O)(=O)N(CC(=O)Nc2ccccc2)C(=O)N2CCN(C)CC2)cc1 returned DT40 TDP1 no CPT 1.3%, IL-1B inflam inh -8.3, ELG1 DNA repair 8.4% and TDP1 cell CPT 14.8%.
O=C(O)CCC/C=C\C[C@H]1C(=O)C[C@@H](O)[C@@H]1/C=C/[C@@H](O)CCc1ccccc1 was read as Gal4-VP16 FLuc -1.5% and RORgamma inh -1.0%.
For COc1ccc(NS(=O)(=O)c2ccc(N3CCOCC3)c(NC(=O)c3cccc(F)c3)c2)cc1 the results were DT40 TDP1 no CPT 8.2µM*, IL-1B inflam inh -28.8, Gal4-VP16 FLuc -0.4%, ELG1 DNA repair inconclusive, RORgamma inh -0.5% and TDP1 cell CPT 9.2µM*.
For Cc1ccc(CNc2nc(C)cs2)cc1 the results were DT40 TDP1 no CPT -28.1%, IL-1B inflam inh -58.0*, Gal4-VP16 FLuc -9.5%, ELG1 DNA repair inconclusive, RORgamma inh inconclusive and TDP1 cell CPT -2.8%.
For N#Cc1c(-c2cccs2)cc(-c2cccnc2)nc1N the results were DT40 TDP1 no CPT inconclusive, IL-1B inflam inh 34.8, Gal4-VP16 FLuc 4.4%, ELG1 DNA repair -12.8%, RORgamma inh -18.5% and TDP1 cell CPT inconclusive.
CCOC(=O)c1ccc(NC(=O)Nc2ccc(OC)c(OC)c2)cc1 was read as DT40 TDP1 no CPT inconclusive, IL-1B inflam inh 39.1, ELG1 DNA repair inconclusive, RORgamma inh 1.7%[0.365 µM] and TDP1 cell CPT inconclusive.
